Results published in the antibiotic and cytotoxicity screens of Wong et al. (2023).
About 1,500 (3.8%) of roughly 39,000 compounds were called active. Only a selection was taken, and actives are over-represented in it overall.

These compounds were tested on HSkMC (human skeletal muscle cells) (assay: cytotoxicity call (relative viability < 0.9)). Conditions: 10 µM.
For `C[C@@H]1CN([C@H](C)CO)C(=O)Cc2cc(NC(=O)Nc3cccc4ccccc34)ccc2O[C@H]1CN(C)CC1CCCCC1`, the cytotoxicity call was “inactive”. In the case of `CCCNC(=O)N[C@H]1CC[C@@H](CC(=O)N2CCN(C)CC2)O[C@@H]1CO`, the cytotoxicity call was “inactive”. `CCCCc1nc(-c2ccc(OCCCN(CC)CC)cc2)cn1-c1ccc(Oc2ccc(Cl)cc2)cc1` was tested, and the cytotoxicity call was “active”. `CO[C@@H]1CN(C)C(=O)c2cc(NC(=O)C3CC3)ccc2OC[C@H](C)N(C(=O)Cc2ccccn2)C[C@@H]1C` was tested, and the cytotoxicity call was “inactive”. With `COc1c(O)cc2oc3cc(O)c(CC=C(C)C)c(O)c3c(=O)c2c1CC=C(C)C` [alpha-MANGOSTIN ] the cytotoxicity call was “active”. In the case of `O=C(C[C@@H]1C=C[C@@H](NC(=O)c2cccc(F)c2)[C@@H](CO)O1)NCCN1CCCC1`, the cytotoxicity call was “inactive”. For `C[C@@H]1CN([C@@H](C)CO)C(=O)c2cc(NC(=O)Nc3ccc(C(F)(F)F)cc3)ccc2O[C@H]1CN(C)C(=O)NC1CCCCC1`, the cytotoxicity call was “inactive”. `COC(=O)[C@@H]1CCCC1=O` was tested, and the cytotoxicity call was “inactive”. `COc1ccccc1CN(C)C[C@@H]1OCc2ccccc2-c2c(n(C)c3ccccc23)C(=O)N([C@@H](C)CO)C[C@H]1C` was tested, and the cytotoxicity call was “inactive”. `CN(C)C1CCN(C(=O)c2cnc(-c3noc4cc(-c5cccc(C(F)(F)F)c5)ccc34)s2)CC1` was tested, and the cytotoxicity call was “active”. For `C[C@H](CO)N1C[C@H](C)[C@H](CN(C)C(=O)c2cnccn2)Oc2cc(Br)ccc2S1(=O)=O`, the cytotoxicity call was “inactive”. In the case of `C[C@@H]1CN([C@@H](C)CO)C(=O)Cc2cc(NS(C)(=O)=O)ccc2O[C@@H]1CN(C)C(=O)Nc1ccc2c(c1)OCO2`, the cytotoxicity call was “inactive”. `C[C@@H]1CN([C@H](C)CO)C(=O)Cc2cc(NC(=O)Nc3ccc(C(F)(F)F)cc3)ccc2O[C@H]1CN(C)C(=O)Nc1ccc(F)cc1` was tested, and the cytotoxicity call was “inactive”. With `O=C(N[C@@H]1CC=CC[C@H](CC(=O)N(CCO)Cc2ccccc2)C(=O)N[C@@H](Cc2ccccc2)COC1=O)OCC1c2ccccc2-c2ccccc21` the cytotoxicity call was “inactive”. `C[C@@H]1CN([C@H](C)CO)C(=O)c2cccc(NC(=O)Nc3ccccc3)c2O[C@@H]1CN(C)C(=O)Nc1cccc2ccccc12` was tested, and the cytotoxicity call was “inactive”. `CC[C@@H](C)SSc1ncc[nH]1` was tested, and the cytotoxicity call was “active”. With `CS(=O)(=O)O.CSc1ccc2c(c1)C(N1CCN(C)CC1)Cc1ccccc1S2` (centres undefined) the cytotoxicity call was “active”. `Cc1noc(C)c1S(=O)(=O)Nc1ccc2c(c1)CC(=O)N([C@H](C)CO)C[C@H](C)[C@@H](CN(C)S(C)(=O)=O)O2` was tested, and the cytotoxicity call was “inactive”. With `O=C(C[C@H]1CC[C@@H]2[C@H](COC[C@H](O)CN2S(=O)(=O)c2ccc(Cl)cc2)O1)NCC1CCCCC1` the cytotoxicity call was “inactive”. For `CO[C@@H]1CN(C)C(=O)c2ccc(NC(=O)Nc3ccccc3)cc2OC[C@@H](C)N(C(=O)CN(C)C)C[C@H]1C`, the cytotoxicity call was “inactive”. With `Cc1noc(C)c1S(=O)(=O)Nc1ccc2c(c1)CC(=O)N([C@H](C)CO)C[C@H](C)[C@@H](CN(C)Cc1ccc(-c3ccccc3)cc1)O2` the cytotoxicity call was “active”. For `Nc1ncnc2c1ncn2[C@@H]1O[C@H](CO)[C@@H](O)[C@H]1O`, the cytotoxicity call was “inactive”. In the case of `COc1ccccc1S(=O)(=O)N[C@@H]1CC[C@H](CCNC(=O)C2CC2)O[C@H]1CO`, the cytotoxicity call was “inactive”. For `C[C@@H]1CCCCO[C@H](CN(C)C(=O)c2ccncc2)[C@H](C)CN([C@H](C)CO)C(=O)c2cc(NS(=O)(=O)c3ccc(Cl)cc3)ccc2O1`, the cytotoxicity call was “inactive”. For `C[C@@H]1CN([C@@H](C)CO)S(=O)(=O)c2ccc(-c3ccccc3F)cc2O[C@H]1CN(C)Cc1cncnc1`, the cytotoxicity call was “inactive”. For `COc1ccc(CN(C)C[C@H]2OCCCC[C@@H](C)Oc3ccc(NC(=O)Cc4ccccc4)cc3C(=O)N([C@H](C)CO)C[C@@H]2C)cc1`, the cytotoxicity call was “inactive”. With `C[C@H]1CN([C@@H](C)CO)C(=O)Cc2cc(NC(=O)Nc3cc(Cl)cc(Cl)c3)ccc2O[C@H]1CN(C)S(=O)(=O)c1ccc(Oc2ccccc2)cc1` the cytotoxicity call was “inactive”. In the case of `C[C@H](CO)N1C[C@H](C)[C@H](CN(C)Cc2ccc(Cl)c(Cl)c2)Oc2ccc(NC(=O)NC3CCCCC3)cc2CC1=O`, the cytotoxicity call was “inactive”. In the case of `CC(C)NC(=O)N(C)C[C@H]1Oc2cc(C#Cc3cccc(F)c3)ccc2S(=O)(=O)N([C@@H](C)CO)C[C@@H]1C`, the cytotoxicity call was “inactive”. For `C[C@H](CO)N1C[C@H](C)[C@H](CN(C)Cc2ccc(Oc3ccccc3)cc2)Oc2ccc(NC(=O)Nc3ccc4c(c3)OCO4)cc2C1=O`, the cytotoxicity call was “inactive”. For `C[C@H]1CN([C@@H](C)CO)C(=O)c2cc(NC(=O)Nc3cccc4ccccc34)ccc2O[C@H]1CN(C)Cc1ccc(-c2ccccc2)cc1`, the cytotoxicity call was “inactive”. With `COc1ccc(S(=O)(=O)N(C)C[C@H]2OCCCC[C@@H](C)Oc3ccc(NC(=O)Nc4ccc(C(F)(F)F)cc4)cc3C(=O)N([C@@H](C)CO)C[C@@H]2C)cc1` the cytotoxicity call was “active”. In the case of `CNC[C@@H]1OCCCC[C@H](C)Oc2ccc(NS(=O)(=O)c3cn(C)cn3)cc2C(=O)N([C@@H](C)CO)C[C@H]1C`, the cytotoxicity call was “inactive”. `O=C(NCCCN1CCOCC1)Nc1ccc(Cc2ccc(NC(=O)NCCCN3CCOCC3)cc2)cc1` was tested, and the cytotoxicity call was “inactive”. With `C[C@H](CO)N1C[C@H](C)[C@H](CN(C)Cc2ccc(Cl)c(Cl)c2)Oc2ccc(NS(=O)(=O)c3cccs3)cc2CC1=O` the cytotoxicity call was “inactive”. With `CO[C@H]1CN(C)C(=O)c2ccc(NS(=O)(=O)CC(F)(F)F)cc2OC[C@H](C)N(C(=O)NC(C)C)C[C@H]1C` the cytotoxicity call was “inactive”. For `C[C@@H]1CN([C@H](C)CO)C(=O)c2cc(C#CCN(C)C)cnc2O[C@H]1CN(C)Cc1ccc(C(=O)O)cc1`, the cytotoxicity call was “inactive”. For `C[C@@H]1CN([C@@H](C)CO)C(=O)c2cc(NC(=O)CCN3CCOCC3)ccc2O[C@@H]1CN(C)CC1CC1`, the cytotoxicity call was “inactive”. With `Cn1nc(Cn2ccnc2)c2c1CN(CCO)C2` the cytotoxicity call was “inactive”. In the case of `C[C@H](CO)N1C[C@H](C)[C@H](CN(C)Cc2ccc(C(=O)O)cc2)Oc2ccc(NC(=O)c3ccncc3)cc2CC1=O`, the cytotoxicity call was “inactive”. `Cc1ccc(S(=O)(=O)Nc2ccc3c(c2)C(=O)N([C@H](C)CO)C[C@H](C)[C@@H](CN(C)C(=O)Cc2ccccc2)OCCCC[C@@H](C)O3)cc1` was tested, and the cytotoxicity call was “inactive”. For `C/C=C1\[C@@H](O[C@H]2O[C@@H](CO)[C@@H](O)[C@@H](O)[C@@H]2O)OC=C(C(=O)OC)[C@H]1CC(=O)OC[C@H]1[C@H](C)[C@H](OC(=O)C[C@@H]2C(C(=O)OC)=CO[C@H](O[C@H]3O[C@@H](CO)[C@@H](O)[C@@H](O)[C@@H]3O)/C2=C\C)C[C@@H]1[C@H](CO)COC(=O)C[C@@H]1C(C(=O)OC)=CO[C@@H](O[C@H]2O[C@@H](CO)[C@@H](O)[C@@H](O)[C@@H]2O)/C1=C\C`, the cytotoxicity call was “inactive”. For `C[C@H]1CN([C@@H](C)CO)C(=O)c2cccc(NC(=O)Nc3ccc(C(F)(F)F)cc3)c2O[C@@H]1CN(C)CC1CCCCC1`, the cytotoxicity call was “active”. For `C[C@H](CO)N1C[C@H](C)[C@@H](CN(C)Cc2cccc(C(=O)Nc3ccccc3N)c2)OCc2ccccc2-c2c(n(C)c3ccccc23)C1=O`, the cytotoxicity call was “inactive”. In the case of `CN(C)CCCNC(=O)C[C@@H]1C=C[C@@H](NC(=O)Cc2cccnc2)[C@@H](CO)O1`, the cytotoxicity call was “inactive”. For `COc1ccc(S(=O)(=O)Nc2ccc3c(c2)C(=O)N([C@@H](C)CO)C[C@H](C)[C@@H](CN(C)Cc2ccc(C(F)(F)F)cc2)OCCCC[C@@H](C)O3)cc1`, the cytotoxicity call was “inactive”. In the case of `CC(C)NC(=O)Nc1ccc2c(c1)CC(=O)N([C@H](C)CO)C[C@@H](C)[C@@H](CN(C)Cc1ccc(-c3ccccc3)cc1)O2`, the cytotoxicity call was “inactive”. With `OC[C@@H]1CC[C@@H]2O[C@H](CCc3ccc(C#Cc4ccccc4)cc3)[C@H](n3cc(-c4ccccc4)nn3)C[C@@H]2O1` the cytotoxicity call was “active”. `C[C@@H]1CN([C@H](C)CO)C(=O)c2cc(NC(=O)Nc3ccc(F)cc3)ccc2O[C@@H](C)CCCCO[C@@H]1CN(C)CC1CCCCC1` was tested, and the cytotoxicity call was “active”. With `C=CC[C@@H](CC(=O)N(CCO)Cc1ccccc1)C(=O)N[C@H](COC(=O)[C@@H](CC=C)CC(=O)OC(C)(C)C)Cc1c[nH]c2ccccc12` the cytotoxicity call was “inactive”. `Cc1ccc(S(=O)(=O)Nc2ccc3c(c2)C(=O)N([C@@H](C)CO)C[C@@H](C)[C@@H](CN(C)Cc2ccc(-c4ccccc4)cc2)O3)cc1` was tested, and the cytotoxicity call was “inactive”. For `C[C@@H]1CCCCO[C@H](CN(C)S(=O)(=O)c2ccc(F)cc2)[C@@H](C)CN([C@H](C)CO)C(=O)c2cc(NC(=O)Nc3ccc(C(F)(F)F)cc3)ccc2O1`, the cytotoxicity call was “inactive”. With `COc1ccccc1CN(C)C[C@H]1OCc2ccccc2-c2c(n(C)c3ccccc23)C(=O)N([C@H](C)CO)C[C@@H]1C` the cytotoxicity call was “inactive”. For `C[C@@H]1CN([C@@H](C)CO)S(=O)(=O)c2ccc(C#C[C@@H](C)O)cc2O[C@H]1CN(C)C(=O)c1ccncc1`, the cytotoxicity call was “inactive”. For `CC(C)NC(=O)Nc1ccc2c(c1)CC(=O)N([C@@H](C)CO)C[C@@H](C)[C@H](CN(C)Cc1ccc(Oc3ccccc3)cc1)O2`, the cytotoxicity call was “inactive”. With `COc1cccc(S(=O)(=O)Nc2ccc3c(c2)[C@@H]2C[C@H](CC(=O)NCc4cccc(F)c4)O[C@@H](CO)[C@@H]2O3)c1` the cytotoxicity call was “inactive”. With `C[C@@H]1CN([C@H](C)CO)S(=O)(=O)c2ccc(C#Cc3ccccc3)cc2O[C@@H]1CN(C)S(=O)(=O)c1ccccc1F` the cytotoxicity call was “inactive”. `C[C@@H]1CN([C@H](C)CO)C(=O)c2cc(NC(=O)Nc3ccc4c(c3)OCO4)ccc2O[C@@H]1CN(C)C(=O)Nc1cccc2ccccc12` was tested, and the cytotoxicity call was “active”. In the case of `O=C(N[C@@H](c1ccc(-c2ccccc2)cc1)c1cnccn1)C1CCN(Cc2cccc(C(F)(F)F)c2)CC1`, the cytotoxicity call was “inactive”. `C[C@H](CO)N1C[C@H](C)[C@H](CN(C)S(=O)(=O)c2cn(C)cn2)Oc2ccc(NS(=O)(=O)c3ccccc3)cc2CC1=O` was tested, and the cytotoxicity call was “inactive”. In the case of `CCCCCCCCCCCCCCCC[N+](C)(C)C`, the cytotoxicity call was “active”. In the case of `COc1ccc(CCN(C)CCCOc2ccc(S(=O)(=O)c3[nH]c4ccccc4c3C(C)C)cc2)cc1OC`, the cytotoxicity call was “active”. With `C[C@H](CO)N1C[C@H](C)[C@H](CN(C)S(=O)(=O)c2cccs2)Oc2ccc(NS(=O)(=O)c3cn(C)cn3)cc2C1=O` the cytotoxicity call was “inactive”. `C[C@@H]1CN([C@@H](C)CO)C(=O)c2cc(NC(=O)Nc3cccc4ccccc34)ccc2O[C@@H](C)CCCCO[C@H]1CN(C)CC1CC1` was tested, and the cytotoxicity call was “inactive”.
